From the supplement of paper PMC6555819

Experiments:
Experiment in all cases: PBM binding z-score (relative to random genomic background probes); higher = stronger binding; sequences stand for … in GC…GCGATTGACAGCGTAGAATGAAGG
[1] = system: FXR:RXRa (NR concentration 270 nM, RXRa partner concentration 90 nM)
Summary of the method: (§1)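 Custom Agilent 4×180K protein-binding microarrays carried double-stranded probes, each with a 34-nt variable region. These regions held direct-repeat seeds, single-nucleotide variants, half-site ablations and random human genomic background sequences. Ligand-free nuclear receptor dimers were incubated on the arrays for 1 h, antibodies against each partner (one per run) detected binding, and scanned fluorescence was regression-normalized. Binding z-scores take the random background probes as reference.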

[2] = system: LXRa:RXRa (NR concentration 270 nM, RXRa partner concentration 90 nM)
Summary of the method: as §1

[3] = system: LXRa homodimer (NR concentration 270 nM)
Summary of the method: as §1

[4] = system: LXRb:RXRa (NR concentration 270 nM, RXRa partner concentration 90 nM)
Summary of the method: as §1

[5] = system: LXRb homodimer (NR concentration 270 nM)
Summary of the method: as §1

[6] = system: PPARa:RXRa (NR concentration 270 nM, RXRa partner concentration 90 nM)
Summary of the method: as §1

[7] = system: PPARg:RXRa (NR concentration 180 nM, RXRa partner concentration 90 nM)
Summary of the method: as §1

[8] = system: PPARg:RXRa 270nM:90nM, anti-RXR (NR concentration 270 nM, RXRa partner concentration 90 nM)
Summary of the method: as §1

[9] = system: PPARg:RXRa 30nM:10nM, anti-RXR (NR concentration 30 nM, RXRa partner concentration 10 nM)
Summary of the method: as §1

[10] = system: PPARg:RXRa 90nM:30nM, anti-RXR (NR concentration 90 nM, RXRa partner concentration 30 nM)
Summary of the method: as §1

[11] = system: PPARg:RXRa DBDmut IVT, anti-RXR (DBD mutation: RXRa K156A/R161A, NR concentration 270 nM, RXRa partner concentration 90 nM)
Summary of the method: as §1

[12] = system: PPARg:RXRa IVT, anti-PPARg (NR concentration 270 nM, RXRa partner concentration 90 nM)
Summary of the method: as §1

[13] = system: PPARg DBDmut:RXRa IVT, anti-PPARg (DBD mutation: PPARg1 K132A/R137A, NR concentration 270 nM, RXRa partner concentration 90 nM)
Summary of the method: as §1

[14] = system: PPARg DBDmut IVT, anti-PPARg (DBD mutation: PPARg1 K132A/R137A, NR concentration 270 nM)
Summary of the method: as §1

[15] = system: PPARg homodimer (NR concentration 180 nM)
Summary of the method: as §1

[16] = system: PXR:RXRa (NR concentration 270 nM, RXRa partner concentration 90 nM)
Summary of the method: as §1

[17] = system: PXR homodimer (NR concentration 270 nM)
Summary of the method: as §1

[18] = system: RARa:RXR (NR concentration 270 nM, RXRa partner concentration 90 nM)
Summary of the method: as §1

[19] = system: RARa homodimer (NR concentration 270 nM)
Summary of the method: as §1

[20] = system: RARb:RXRa (NR concentration 270 nM, RXRa partner concentration 90 nM)
Summary of the method: as §1

Sequence	PBM binding z-score [1]	PBM binding z-score [2]	PBM binding z-score [3]	PBM binding z-score [4]	PBM binding z-score [5]	PBM binding z-score [6]	PBM binding z-score [7]	PBM binding z-score [8]	PBM binding z-score [9]	PBM binding z-score [10]	PBM binding z-score [11]	PBM binding z-score [12]	PBM binding z-score [13]	PBM binding z-score [14]	PBM binding z-score [15]	PBM binding z-score [16]	PBM binding z-score [17]	PBM binding z-score [18]	PBM binding z-score [19]	PBM binding z-score [20]
CGTCCAGGGTCAGCAGGTCAGTGAAAGCGACGTG	5.44	3.06	-0.214	3.1	-0.458	5.11	4.16	4.41	0.684	2.92	1.76	3.07	-0.496	-0.836	2.79	3.35	0.0152	4.85	0.53	4.69
CATACAGGGTCAGCTATGCCAGAGTAGGGACGGC	4.14	2.68	-0.0915	1.98	0.359	4.21	3.53	2.58	0.968	1.77	0.895	2.38	0.429	0.135	0.969	2.18	-0.0786	3.05	0.191	4.03
CCTGCTAGGTCAATGGTCAGCTATAGCAGCTCGC	2.7	2.23	0.0531	1.44	0.0202	3.06	4.45	4.91	2.6	4.71	4.67	3.79	-0.186	-0.414	1.14	0.849	-0.745	1.57	-0.658	3.75
ACAGACAGGTGAGTGAAGGTAACCCAGCTGGACG	0.353	-0.0379	-0.585	-0.271	-0.844	0.275	0.708	0.399	-0.129	0.213	0.473	0.884	0.557	-0.411	0.0822	-0.299	-0.316	0.365	-0.386	0.623
GCTATAAGTTGAAAGGGCAACCGAATGATTCTCG	1.08	1.24	0.185	1.23	-0.471	3.05	2.26	3.37	1.46	3.15	0.434	0.831	0.223	0.266	1.11	1.41	0.107	2.56	0.129	2.46
CGTCCAATGTCAATGCTAGGTCAGTGAAAGCATT	0.511	0.781	0.797	0.644	-0.123	1.01	-0.028	0.117	-0.386	0.0802	0.333	0.858	-0.586	-0.143	0.93	0.655	-0.0465	1.27	-0.0899	2.17
AGAACGAGGGTACGCTGAGTTGATAGCAGAGTAG	-0.315	-0.553	-0.621	-0.739	-0.968	-0.00229	0.661	-0.197	-0.127	-0.289	1.48	0.725	0.215	0.0529	-0.458	0.223	0.15	-0.0408	-0.807	0.364
CGTCAAAGTTCAACTACGGTAACGTAAAGCACGC	6.73	6.61	4.35	4.24	2.11	5.17	4.85	5.54	2.32	4.26	0.132	1.78	0.517	0.931	3.69	5.14	3.79	4.38	2.22	5.2
GCAGATAGGTGAAACGCAGGTAACTCAGGGTGGC	-0.146	0.0468	-0.529	-0.0922	-1.28	1.27	0.838	0.277	-0.496	0.174	3.27	1.58	0.0261	-0.672	-0.419	-0.335	-0.798	0.347	-0.582	0.748
ATATGTAGGTTAGCTGGGGTTATTCAGACTAGGC	1.74	3.29	0.848	2.56	1.44	3.94	4.22	3.82	1.45	2.9	6.78	6.18	3.12	2.79	1.88	4.02	0.969	3.11	1.26	1.38
ATCTCTAGGTAACAAGTTCGGTGAAAGAGAGGAC	0.656	0.804	0.56	0.383	0.814	0.973	1.13	1.67	0.766	1.35	3.31	2.96	1.06	0.893	1.01	0.677	0.713	0.675	0.59	0.969
AATACAGGGCCATCGTAGGCCAGAGTACGCACAG	0.0639	0.221	-0.132	-0.283	-0.499	0.0726	0.954	-0.0465	-0.14	-0.0369	0.0782	0.608	0.846	-0.0733	-0.388	-0.255	-0.169	-0.00731	0.00973	0.931
TCTCGGAGGACACGAAGGTCAGAGCGTTCCAGAG	1.4	1.13	0.0459	0.874	-1.15	2.05	0.373	1.63	2.34	2.05	1.02	1.49	-0.71	-1.07	1	1.87	0.555	1.84	-0.476	3.4
